For some of these results: Potency and affinity values are given separately.
What was measured:
Set-up in all cases: scale not given: direction of the effect not stated beside the values
[1] = target: Protein translocase subunit SecA (Escherichia coli (strain K12)) (UniProt P10408); test: Assay to Identify E. coli SecA ATPase Inhibitors; assay type: functional; conditions: 30 µM
[2] = target: T1, Ubiquitin-activating enzyme e1, putative (Leishmania donovani (strain BPK282A1)) (UniProt E9BSI1); test: Leishmania donovani Ubiquitin Activating Enzyme (LdE1); assay type: functional; conditions: 30 µM
T1 sequence (whole entry): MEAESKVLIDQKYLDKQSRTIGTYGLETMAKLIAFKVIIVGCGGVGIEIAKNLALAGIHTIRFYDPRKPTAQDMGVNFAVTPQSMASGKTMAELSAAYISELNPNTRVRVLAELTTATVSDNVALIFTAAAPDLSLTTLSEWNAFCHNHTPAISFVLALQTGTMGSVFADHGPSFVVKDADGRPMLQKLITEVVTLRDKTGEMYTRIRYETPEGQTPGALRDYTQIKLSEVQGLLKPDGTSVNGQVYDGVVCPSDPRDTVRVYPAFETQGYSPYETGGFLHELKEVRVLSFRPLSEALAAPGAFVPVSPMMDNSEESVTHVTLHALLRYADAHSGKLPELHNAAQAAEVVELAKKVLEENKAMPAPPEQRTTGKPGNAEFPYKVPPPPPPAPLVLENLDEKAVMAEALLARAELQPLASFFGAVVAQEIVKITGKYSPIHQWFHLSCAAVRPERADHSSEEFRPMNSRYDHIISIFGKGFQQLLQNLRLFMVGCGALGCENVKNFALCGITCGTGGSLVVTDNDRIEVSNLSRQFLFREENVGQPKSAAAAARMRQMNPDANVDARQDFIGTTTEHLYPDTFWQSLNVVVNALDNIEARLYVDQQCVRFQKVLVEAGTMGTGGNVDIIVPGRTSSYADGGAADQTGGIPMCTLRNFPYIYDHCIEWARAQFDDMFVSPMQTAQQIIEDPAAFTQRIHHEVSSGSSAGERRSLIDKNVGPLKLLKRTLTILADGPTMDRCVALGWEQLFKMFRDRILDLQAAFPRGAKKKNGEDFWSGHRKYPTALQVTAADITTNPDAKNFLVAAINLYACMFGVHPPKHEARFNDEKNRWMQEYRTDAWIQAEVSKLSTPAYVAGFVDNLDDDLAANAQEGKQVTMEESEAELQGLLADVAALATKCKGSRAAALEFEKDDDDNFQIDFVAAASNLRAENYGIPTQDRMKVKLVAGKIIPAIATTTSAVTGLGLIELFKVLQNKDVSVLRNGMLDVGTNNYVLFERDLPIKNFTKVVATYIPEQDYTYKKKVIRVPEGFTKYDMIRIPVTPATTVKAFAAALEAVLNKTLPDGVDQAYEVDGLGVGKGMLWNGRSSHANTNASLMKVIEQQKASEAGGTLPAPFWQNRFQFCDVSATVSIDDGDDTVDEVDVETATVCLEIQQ

[3] = target: AMP-activated protein kinase, AMPK (Homo sapiens) (UniProt P54646+O43741+P54619+Q9UGJ0+Q9Y478+Q13131+Q9UGI9); test: AMP-dependent Kinase enzyme assay. An in vitro enzyme assay that detects ADP turnover that is directly proportional to AMPK activity. This uses naive AMPK that is activated during the assay with MK-8722; assay type: functional; conditions: 30 µM
[4] = target: Sialic acid-binding Ig-like lectin 9 (Homo sapiens) (UniProt Q9Y336); test: Hs-Siglec9 ALPHAscreen SOP 20170721; conditions: 10 µM
Chain of Sialic acid-binding Ig-like lectin 9 (Homo sapiens) (Q9Y336 whole entry): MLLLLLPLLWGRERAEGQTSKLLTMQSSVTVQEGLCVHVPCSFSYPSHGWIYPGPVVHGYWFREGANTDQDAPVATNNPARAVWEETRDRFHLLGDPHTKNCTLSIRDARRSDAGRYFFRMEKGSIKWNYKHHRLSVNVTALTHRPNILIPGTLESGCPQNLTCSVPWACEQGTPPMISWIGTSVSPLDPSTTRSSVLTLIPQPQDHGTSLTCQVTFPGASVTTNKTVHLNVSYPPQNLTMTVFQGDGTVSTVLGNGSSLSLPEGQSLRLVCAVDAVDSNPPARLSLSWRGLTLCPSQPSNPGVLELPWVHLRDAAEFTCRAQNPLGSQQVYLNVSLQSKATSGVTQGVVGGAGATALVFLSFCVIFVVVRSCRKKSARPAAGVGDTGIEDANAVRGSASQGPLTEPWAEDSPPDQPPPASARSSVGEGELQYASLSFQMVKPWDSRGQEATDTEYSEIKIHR

Trypanosoma cruzi = test: Trypanosoma cruzi phosphomannomutase and mannose-1-phosphate guanylyltransferase assay; assay type: functional; conditions: 10 µM
[5] = target: T2, Arginase-2, mitochondrial (Homo sapiens) (UniProt P78540); test: in vitro enzyme assay to detect the production of urea directly proportional to the activity of Arginase II; assay type: functional; conditions: 33.3 µM; further: in the data most compounds retested in dose-response had high values
T2 sequence (whole entry): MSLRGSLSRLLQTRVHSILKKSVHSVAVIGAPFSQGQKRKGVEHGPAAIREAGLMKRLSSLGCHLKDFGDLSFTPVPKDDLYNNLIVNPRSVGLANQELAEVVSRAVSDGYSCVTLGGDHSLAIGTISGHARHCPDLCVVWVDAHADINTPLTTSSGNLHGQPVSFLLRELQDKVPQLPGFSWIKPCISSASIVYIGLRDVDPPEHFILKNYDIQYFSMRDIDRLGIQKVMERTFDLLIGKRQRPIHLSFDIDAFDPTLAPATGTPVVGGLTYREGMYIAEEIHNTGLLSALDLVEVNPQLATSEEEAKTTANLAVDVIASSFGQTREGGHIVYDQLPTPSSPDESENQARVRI

[6] = target: T3, Proteasome subunit beta (Trypanosoma cruzi) (UniProt O96673); test: Trypanosoma cruzi proteasome chymotrypsin-like activity (TcProtChymo) assay.; further: in the data most compounds retested in dose-response had high values; assay type: functional; conditions: 9.37 µM
T3 sequence (whole entry): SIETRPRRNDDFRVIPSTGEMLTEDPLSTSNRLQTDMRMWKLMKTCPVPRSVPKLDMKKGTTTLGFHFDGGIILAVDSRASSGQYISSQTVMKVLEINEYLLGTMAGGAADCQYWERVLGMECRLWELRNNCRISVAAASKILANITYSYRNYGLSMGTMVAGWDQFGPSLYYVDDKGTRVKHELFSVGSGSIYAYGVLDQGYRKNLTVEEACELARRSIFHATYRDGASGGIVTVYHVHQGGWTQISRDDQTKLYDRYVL

Homo sapiens = species: Homo sapiens; test: To identify inhibition of the IFN signalling (Jak-Stat) pathway via expression of an eGFP reporter gene under the control of an IFN-stimulated response element (ISRE) containing MxA promoter.; assay type: functional; conditions: 30 µM
[7] = target: T4, Tyrosyl-tRNA synthetase, putative (Trypanosoma cruzi (strain CL Brener)) (UniProt Q4DSP6); test: Trypanosoma cruzi tyrosyl tRNA synthetase (TcYRS) _High Tyrosine SOP; assay type: functional; conditions: 30 µM; further: in the data most compounds retested in dose-response had high values
T4 sequence (whole entry): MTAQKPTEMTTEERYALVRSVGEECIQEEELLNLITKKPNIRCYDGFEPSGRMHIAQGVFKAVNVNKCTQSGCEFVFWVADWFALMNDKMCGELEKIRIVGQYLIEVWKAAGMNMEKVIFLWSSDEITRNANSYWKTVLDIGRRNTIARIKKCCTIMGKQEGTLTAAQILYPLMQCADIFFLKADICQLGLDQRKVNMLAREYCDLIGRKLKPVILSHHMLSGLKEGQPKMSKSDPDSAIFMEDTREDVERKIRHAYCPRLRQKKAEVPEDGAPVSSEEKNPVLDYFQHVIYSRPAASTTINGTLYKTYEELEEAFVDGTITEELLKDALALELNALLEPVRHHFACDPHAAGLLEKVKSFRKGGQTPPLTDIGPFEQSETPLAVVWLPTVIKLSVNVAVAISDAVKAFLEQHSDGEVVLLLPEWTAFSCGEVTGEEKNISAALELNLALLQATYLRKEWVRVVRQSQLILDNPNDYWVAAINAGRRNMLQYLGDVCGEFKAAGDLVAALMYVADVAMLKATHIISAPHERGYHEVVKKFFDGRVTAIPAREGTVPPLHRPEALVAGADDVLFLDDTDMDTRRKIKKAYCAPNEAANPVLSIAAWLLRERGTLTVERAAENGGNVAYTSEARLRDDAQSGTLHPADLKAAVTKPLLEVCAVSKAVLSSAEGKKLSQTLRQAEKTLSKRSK

[8] = target: T4, Tyrosyl-tRNA synthetase, putative (Trypanosoma cruzi (strain CL Brener)); test: Trypanosoma cruzi tyrosyl tRNA synthetase (TcYRS) SOP; assay type: functional; conditions: 30 µM
[9] = target: Chromo domain-containing protein 1 (Saccharomyces cerevisiae (strain ATCC 204508 / S288c) (Baker's yeast)) (UniProt P32657); test: ScCHD-1 Enzyme Inhibition Assay; assay type: functional; conditions: 30 µM; further: in the data most compounds retested in dose-response had high values
Chain of Chromo domain-containing protein 1 (Saccharomyces cerevisiae (strain ATCC 204508 / S288c) (Baker's yeast)) (P32657 whole entry, the tested form may be a part): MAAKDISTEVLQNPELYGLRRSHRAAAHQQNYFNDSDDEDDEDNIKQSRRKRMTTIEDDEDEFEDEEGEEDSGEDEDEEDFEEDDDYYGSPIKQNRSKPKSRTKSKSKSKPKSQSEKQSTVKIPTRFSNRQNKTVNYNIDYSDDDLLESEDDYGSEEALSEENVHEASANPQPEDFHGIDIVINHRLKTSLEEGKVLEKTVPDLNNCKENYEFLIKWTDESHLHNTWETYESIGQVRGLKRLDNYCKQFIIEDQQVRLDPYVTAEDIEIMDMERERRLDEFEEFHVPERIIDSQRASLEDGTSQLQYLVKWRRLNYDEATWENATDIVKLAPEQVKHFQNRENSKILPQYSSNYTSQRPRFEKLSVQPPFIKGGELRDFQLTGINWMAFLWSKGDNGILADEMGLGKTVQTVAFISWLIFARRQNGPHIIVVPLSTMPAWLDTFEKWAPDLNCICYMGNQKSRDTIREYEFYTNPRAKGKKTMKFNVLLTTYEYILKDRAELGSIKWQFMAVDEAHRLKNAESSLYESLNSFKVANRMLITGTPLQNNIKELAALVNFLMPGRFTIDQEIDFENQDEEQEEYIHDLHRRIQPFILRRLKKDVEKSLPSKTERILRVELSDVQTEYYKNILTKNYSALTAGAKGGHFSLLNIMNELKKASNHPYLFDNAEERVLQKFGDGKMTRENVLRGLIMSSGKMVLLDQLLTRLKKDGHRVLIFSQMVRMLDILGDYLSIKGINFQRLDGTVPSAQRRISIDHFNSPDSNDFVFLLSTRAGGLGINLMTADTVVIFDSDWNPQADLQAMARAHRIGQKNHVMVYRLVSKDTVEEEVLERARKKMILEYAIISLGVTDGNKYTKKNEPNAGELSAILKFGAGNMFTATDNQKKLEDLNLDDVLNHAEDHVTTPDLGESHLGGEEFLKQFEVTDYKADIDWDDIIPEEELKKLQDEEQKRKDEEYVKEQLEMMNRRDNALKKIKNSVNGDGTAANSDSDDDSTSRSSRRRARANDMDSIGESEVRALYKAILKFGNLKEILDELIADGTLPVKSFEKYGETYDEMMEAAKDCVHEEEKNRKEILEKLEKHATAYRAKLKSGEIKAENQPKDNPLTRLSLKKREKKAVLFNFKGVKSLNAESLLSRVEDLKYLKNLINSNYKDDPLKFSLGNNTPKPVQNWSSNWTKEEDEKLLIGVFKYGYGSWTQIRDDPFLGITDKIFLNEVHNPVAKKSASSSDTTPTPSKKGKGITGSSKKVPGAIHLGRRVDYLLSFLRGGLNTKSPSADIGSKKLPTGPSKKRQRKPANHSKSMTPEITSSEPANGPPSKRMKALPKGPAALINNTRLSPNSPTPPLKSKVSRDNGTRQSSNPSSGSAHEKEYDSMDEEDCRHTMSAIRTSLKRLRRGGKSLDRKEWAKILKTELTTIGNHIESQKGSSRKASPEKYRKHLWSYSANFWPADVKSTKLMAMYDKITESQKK

Chain of Protein translocase subunit SecA (Escherichia coli (strain K12)) (P10408 whole entry): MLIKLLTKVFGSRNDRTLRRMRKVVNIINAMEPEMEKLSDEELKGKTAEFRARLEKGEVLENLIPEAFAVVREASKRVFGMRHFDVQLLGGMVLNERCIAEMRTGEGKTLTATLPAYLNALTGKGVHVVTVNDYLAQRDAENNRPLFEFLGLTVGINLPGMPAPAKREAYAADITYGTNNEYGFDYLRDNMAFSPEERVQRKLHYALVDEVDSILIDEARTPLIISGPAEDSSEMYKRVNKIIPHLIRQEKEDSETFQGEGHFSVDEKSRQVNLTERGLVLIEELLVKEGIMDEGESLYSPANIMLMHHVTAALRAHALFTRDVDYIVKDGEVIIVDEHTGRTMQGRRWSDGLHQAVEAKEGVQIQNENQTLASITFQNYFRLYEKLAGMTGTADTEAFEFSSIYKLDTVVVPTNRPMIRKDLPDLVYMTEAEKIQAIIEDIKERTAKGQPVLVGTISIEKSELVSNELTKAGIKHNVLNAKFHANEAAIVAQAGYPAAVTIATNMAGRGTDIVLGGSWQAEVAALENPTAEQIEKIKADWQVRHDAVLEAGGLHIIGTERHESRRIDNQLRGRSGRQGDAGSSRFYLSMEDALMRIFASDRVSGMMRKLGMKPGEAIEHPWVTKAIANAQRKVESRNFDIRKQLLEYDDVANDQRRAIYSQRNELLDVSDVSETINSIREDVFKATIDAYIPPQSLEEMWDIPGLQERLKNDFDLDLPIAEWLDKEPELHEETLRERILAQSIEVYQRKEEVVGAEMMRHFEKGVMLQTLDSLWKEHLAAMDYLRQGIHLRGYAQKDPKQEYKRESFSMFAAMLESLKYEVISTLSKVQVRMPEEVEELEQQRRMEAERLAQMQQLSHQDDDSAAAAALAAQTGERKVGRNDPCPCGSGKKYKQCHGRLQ

SMILES	Percent Effect [1] [%]	Percent Effect [2] [%]	Percent Effect [3] [%]	Percent Effect [4] [%]	Percent Effect (Trypanosoma cruzi) [%]	Percent Effect [5] [%]	Percent Effect [6] [%]	Percent Effect (Homo sapiens) [%]	Percent Effect [7] [%]	Percent Effect [8] [%]	Percent Effect [9] [%]
CNS(=O)(=O)c1cccc(C(C)NCc2nccn2C(C)C)c1 (stereo unspecified)	-0.324	13.5	-9.13	-6.24	-0.781	16.2	16.3	10.9	10.9	15.8	2.31
Cc1cc(N2CCC(N(C)C(=O)c3ccccc3)CC2)nc(C)n1	-2.59	19.2	2.37	4.5	5.09	10.4	11.4	29.3	7.53	17.5	-8.12
O=C(CCNC(=O)C1CCCC1)NCc1ccccc1Cn1cncn1	-3.71	31.6	0.311	-9.83	-1.96	-2.52	7.87	1.98	6.4	18.5	0.0492
CC(C)CN1Cc2c(C(=O)N(C)C)ncn2-c2ccccc2S1(=O)=O	-3.52	5.41	-2.12	-3.11	-2.83	0.319	11.6	-4.16	3.24	15.4	0.625
Cc1noc(C)c1CNC(=O)N1CCC(C(O)c2ccccc2)CC1 (stereo unspecified)	-4.23	11	-3.81	6.33	7.54	-4.79	-1.8	11.9	2.08	13.6	-3.08
O=C(NC1(c2cccc(F)c2)CCOCC1)c1cc[nH]n1	-4.6	5.2	0.0633	4.75	0.885	-23.4	5.32	4.47	2.15	3.7	-1.53
O=C(CCNS(=O)(=O)c1ccc2c(c1)CCCC2)NCc1ccoc1	-5	5.33	8.4	5.02	-2.43	-2.08	8.37	14.2	4.92	11.1	-6.46
Cc1cc(O)nc(C2CCCN(Cc3ccncc3)C2)n1 (stereo unspecified)	-0.276	14.9	4.7	-7.91	3.75	-0.696	10.4	-0.951	1.07	11.7	-12.3
CC(C)CCN1CN=C(NS(=O)(=O)c2ccc(F)cc2)NC1	-1.41	6.67	4.23	1.92	-1.38	-9.33	9.61	-4.88	5.29	10.3	-8.81
c1ccc(OCC2CC3(CCN(c4ncccn4)CC3)CO2)nc1 (stereo unspecified)	-0.807	1.33	3.04	-2.52	-1.57	-5.46	10.9	14	0	-2.56	-5.94
Cc1cc(C)n(CC(=O)N2CCC(NS(=O)(=O)c3ccccc3)CC2)n1	-0.375	13.2	4.71	6.53	-1.32	0.383	4.84	15.1	1.47	7.32	-3.29
